The supplement of paper PMC11732987, “Enantioselective OTUD7B fragment discovery through chemoproteomics screening and high-throughput optimisation” (Communications Chemistry, 2025)

Experiments:
Assay in all cases: log2 ratio of Biotin-Ahx-Ub-VS probe labelling (fragment/DMSO); higher = less target engagement (more negative = stronger competition), active = hit call of the paper (q ≤ 0.05, log2 ratio ≤ -1)
Settings in all cases: compound concentration: 200 uM; treatment time: 3 h
ALG13 = biological target: T1, ALG13 (UniProt Q9NP73)
T1 sequence (whole entry): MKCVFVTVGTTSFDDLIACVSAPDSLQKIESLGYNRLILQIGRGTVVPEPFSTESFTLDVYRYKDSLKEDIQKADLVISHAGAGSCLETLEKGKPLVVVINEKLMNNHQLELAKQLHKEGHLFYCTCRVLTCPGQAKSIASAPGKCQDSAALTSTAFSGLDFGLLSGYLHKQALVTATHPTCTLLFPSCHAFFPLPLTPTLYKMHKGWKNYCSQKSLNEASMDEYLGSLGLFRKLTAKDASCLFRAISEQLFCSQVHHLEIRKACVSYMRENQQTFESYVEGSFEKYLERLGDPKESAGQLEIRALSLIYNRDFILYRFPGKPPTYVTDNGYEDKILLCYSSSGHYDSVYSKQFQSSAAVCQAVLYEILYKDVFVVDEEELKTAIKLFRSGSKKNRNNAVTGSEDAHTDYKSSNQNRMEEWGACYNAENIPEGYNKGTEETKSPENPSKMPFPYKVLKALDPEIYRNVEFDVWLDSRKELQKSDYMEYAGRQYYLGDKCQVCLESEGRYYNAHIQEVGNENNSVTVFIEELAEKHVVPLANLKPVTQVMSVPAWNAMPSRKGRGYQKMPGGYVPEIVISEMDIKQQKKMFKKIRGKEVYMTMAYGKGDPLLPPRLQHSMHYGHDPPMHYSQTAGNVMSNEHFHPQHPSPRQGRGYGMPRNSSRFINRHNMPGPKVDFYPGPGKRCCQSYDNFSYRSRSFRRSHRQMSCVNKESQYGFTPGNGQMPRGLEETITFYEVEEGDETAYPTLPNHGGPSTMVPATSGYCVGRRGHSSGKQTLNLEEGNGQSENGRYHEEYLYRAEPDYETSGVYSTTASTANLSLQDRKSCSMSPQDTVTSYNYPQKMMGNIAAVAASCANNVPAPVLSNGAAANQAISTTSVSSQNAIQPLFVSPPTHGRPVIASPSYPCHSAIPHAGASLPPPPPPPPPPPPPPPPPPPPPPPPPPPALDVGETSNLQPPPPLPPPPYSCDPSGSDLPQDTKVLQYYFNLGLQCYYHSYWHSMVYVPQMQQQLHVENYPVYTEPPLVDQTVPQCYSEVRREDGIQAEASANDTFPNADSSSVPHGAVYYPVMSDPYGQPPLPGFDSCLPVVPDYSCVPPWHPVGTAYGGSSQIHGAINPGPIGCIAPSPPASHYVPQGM
Summary of the method: (§1)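 HEK293T lysate, 495 µg per sample in Tris/CHAPS/IGEPAL buffer with protease inhibitors, was treated in triplicate with fragment at 200 µM or vehicle for 3 h and then with Biotin-Ahx-Ub-VS at 0.5 µM final for 1 h. Labelled DUBs were NeutrAvidin-enriched, digested with LysC and trypsin, and run by diaPASEF LC-MS/MS. Spectronaut label-free quantities were global-median-normalised, and values are average log2 fragment/vehicle ratios by unpaired t-test on proteins with ≥2 unique peptides.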

ATXN3 = ATXN3 (UniProt P54252)
Summary of the method: as §1

BAP1 = biological target: T2, BAP1 (UniProt Q92560)
T2 sequence (whole entry): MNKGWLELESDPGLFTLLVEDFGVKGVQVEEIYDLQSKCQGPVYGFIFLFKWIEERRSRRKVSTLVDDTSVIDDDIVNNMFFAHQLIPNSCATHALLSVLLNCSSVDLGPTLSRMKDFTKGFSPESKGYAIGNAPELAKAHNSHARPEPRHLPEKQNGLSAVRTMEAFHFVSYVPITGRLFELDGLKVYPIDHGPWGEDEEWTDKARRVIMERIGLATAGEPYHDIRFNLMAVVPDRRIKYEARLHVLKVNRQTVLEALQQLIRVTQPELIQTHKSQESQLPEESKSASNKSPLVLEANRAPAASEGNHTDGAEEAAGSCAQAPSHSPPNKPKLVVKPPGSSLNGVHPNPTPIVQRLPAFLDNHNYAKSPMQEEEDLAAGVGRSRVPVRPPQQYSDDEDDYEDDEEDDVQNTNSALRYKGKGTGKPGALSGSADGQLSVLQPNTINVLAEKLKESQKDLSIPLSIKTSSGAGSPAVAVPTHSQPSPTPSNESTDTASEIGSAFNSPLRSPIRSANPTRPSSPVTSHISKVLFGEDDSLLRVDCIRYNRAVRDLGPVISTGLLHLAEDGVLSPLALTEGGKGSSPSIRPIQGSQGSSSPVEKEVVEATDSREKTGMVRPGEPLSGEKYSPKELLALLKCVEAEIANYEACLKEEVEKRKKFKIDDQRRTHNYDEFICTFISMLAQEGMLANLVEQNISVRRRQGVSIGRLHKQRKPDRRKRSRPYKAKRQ
Summary of the method: as §1

EIF3F = EIF3F (UniProt O00303)
Summary of the method: as §1

EIF3H = EIF3H (UniProt O15372)
Summary of the method: as §1

FAM105A = biological target: T3, FAM105A (UniProt Q9NUU6)
T3 sequence (whole entry): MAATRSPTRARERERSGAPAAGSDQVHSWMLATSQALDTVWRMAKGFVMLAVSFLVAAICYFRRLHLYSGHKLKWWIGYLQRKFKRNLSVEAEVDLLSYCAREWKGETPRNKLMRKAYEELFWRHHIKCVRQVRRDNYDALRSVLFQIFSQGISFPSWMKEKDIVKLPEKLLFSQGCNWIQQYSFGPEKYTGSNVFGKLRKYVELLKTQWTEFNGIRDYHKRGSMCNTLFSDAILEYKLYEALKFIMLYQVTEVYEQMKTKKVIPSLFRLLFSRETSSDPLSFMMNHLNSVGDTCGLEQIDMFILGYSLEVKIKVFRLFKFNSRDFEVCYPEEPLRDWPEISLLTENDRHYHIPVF
Summary of the method: as §1

OTUB1 = OTUB1 (UniProt Q96FW1)
Summary of the method: as §1

OTUD4 = biological target: T4, OTUD4 (UniProt Q01804)
T4 sequence (whole entry): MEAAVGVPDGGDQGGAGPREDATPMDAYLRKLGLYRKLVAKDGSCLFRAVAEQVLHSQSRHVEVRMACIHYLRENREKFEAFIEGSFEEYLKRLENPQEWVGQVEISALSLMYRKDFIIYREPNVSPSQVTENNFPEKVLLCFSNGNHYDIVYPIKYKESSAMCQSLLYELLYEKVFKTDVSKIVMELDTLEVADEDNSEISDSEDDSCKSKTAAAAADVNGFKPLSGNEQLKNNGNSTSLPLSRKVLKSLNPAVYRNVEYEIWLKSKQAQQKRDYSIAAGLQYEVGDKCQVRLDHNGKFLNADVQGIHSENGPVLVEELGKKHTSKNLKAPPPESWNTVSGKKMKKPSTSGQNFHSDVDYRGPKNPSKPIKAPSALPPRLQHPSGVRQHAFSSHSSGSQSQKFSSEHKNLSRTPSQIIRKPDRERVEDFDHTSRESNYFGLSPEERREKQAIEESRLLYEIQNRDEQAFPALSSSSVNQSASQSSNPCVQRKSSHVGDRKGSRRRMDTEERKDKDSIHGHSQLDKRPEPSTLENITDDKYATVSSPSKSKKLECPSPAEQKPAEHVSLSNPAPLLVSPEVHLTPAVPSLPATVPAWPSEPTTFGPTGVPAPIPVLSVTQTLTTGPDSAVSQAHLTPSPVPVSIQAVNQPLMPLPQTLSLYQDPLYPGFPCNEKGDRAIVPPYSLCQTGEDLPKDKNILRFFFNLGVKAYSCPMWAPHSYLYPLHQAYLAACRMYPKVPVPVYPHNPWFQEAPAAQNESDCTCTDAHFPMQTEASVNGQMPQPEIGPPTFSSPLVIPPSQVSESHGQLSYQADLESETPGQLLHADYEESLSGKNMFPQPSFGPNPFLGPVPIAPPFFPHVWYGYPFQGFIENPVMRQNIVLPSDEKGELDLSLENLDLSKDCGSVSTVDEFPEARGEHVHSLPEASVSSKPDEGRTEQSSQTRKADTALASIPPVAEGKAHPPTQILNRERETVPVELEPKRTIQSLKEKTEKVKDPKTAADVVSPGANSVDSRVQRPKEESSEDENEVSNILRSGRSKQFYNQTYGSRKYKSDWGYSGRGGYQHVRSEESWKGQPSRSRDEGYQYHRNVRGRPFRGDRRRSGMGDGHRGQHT
Summary of the method: as §1

OTUD5 = biological target: T5, OTUD5 (UniProt Q96G74)
T5 sequence (whole entry): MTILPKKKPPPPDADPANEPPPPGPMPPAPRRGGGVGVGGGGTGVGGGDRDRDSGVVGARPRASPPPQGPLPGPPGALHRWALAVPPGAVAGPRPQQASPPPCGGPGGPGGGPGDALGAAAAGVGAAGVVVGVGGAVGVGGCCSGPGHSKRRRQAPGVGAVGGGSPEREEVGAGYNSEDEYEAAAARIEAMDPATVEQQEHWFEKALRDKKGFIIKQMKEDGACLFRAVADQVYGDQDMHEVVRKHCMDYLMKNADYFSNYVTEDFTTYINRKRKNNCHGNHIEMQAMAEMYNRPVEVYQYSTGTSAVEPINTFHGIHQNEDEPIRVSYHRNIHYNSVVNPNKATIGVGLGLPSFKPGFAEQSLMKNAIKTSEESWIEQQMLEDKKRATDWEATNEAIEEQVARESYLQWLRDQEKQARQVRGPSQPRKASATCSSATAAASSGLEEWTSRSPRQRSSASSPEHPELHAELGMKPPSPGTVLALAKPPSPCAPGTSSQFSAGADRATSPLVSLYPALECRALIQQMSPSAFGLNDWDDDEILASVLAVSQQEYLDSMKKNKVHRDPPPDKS
Summary of the method: as §1

Measured: log2 ratio of Biotin-Ahx-Ub-VS probe labelling

Chain of EIF3H (O15372 whole entry): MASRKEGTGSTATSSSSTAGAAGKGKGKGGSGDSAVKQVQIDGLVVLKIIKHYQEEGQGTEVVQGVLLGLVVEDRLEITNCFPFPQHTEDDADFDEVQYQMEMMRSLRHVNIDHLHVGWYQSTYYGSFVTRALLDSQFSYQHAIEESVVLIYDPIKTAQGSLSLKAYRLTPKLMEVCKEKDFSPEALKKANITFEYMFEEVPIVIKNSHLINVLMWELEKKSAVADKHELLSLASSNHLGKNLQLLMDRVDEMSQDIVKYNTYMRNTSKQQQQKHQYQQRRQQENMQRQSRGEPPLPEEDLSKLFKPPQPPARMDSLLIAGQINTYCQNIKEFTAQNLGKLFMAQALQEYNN
Chain of EIF3F (O00303 whole entry): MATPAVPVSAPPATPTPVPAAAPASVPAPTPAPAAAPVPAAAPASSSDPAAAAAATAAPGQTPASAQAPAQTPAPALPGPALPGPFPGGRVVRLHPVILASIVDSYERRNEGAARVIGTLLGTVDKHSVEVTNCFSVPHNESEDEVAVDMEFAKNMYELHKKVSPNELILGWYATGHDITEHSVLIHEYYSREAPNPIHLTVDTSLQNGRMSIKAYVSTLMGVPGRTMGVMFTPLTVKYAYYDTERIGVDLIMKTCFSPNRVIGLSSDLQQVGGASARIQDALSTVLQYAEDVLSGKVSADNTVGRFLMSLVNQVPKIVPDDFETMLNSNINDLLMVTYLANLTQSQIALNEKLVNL
Chain of OTUB1 (Q96FW1 whole entry): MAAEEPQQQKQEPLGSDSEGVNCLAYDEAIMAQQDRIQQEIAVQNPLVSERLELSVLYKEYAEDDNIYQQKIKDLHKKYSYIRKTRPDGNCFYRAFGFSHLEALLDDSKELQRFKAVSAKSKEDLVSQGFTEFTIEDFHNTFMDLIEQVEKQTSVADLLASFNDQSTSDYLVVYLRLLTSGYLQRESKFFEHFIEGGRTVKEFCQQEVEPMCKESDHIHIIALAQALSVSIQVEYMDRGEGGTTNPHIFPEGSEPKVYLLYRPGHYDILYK
Chain of ATXN3 (P54252 whole entry): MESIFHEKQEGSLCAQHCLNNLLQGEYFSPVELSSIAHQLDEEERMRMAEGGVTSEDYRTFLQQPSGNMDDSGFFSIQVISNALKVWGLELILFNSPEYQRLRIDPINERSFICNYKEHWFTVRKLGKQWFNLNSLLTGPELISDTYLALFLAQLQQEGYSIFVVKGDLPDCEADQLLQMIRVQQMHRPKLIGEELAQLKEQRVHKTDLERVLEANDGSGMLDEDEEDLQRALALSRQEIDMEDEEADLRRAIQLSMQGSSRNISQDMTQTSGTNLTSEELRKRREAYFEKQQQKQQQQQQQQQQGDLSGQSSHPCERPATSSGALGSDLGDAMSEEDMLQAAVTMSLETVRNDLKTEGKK

CCN1C(=O)C2CN(C(=O)CCl)CCN2C1=O (stereo not drawn)
inactive: ALG13 0.104 | ATXN3 -0.84 | BAP1 -0.369 | EIF3F -0.18 | EIF3H 0.0778 | FAM105A -0.218 | OTUB1 -0.315 | OTUD4 -0.523 | OTUD5 -0.206

CN(C)C(=O)c1ccc(CNC(=O)CCl)cc1
active: BAP1 -2.84
inactive: ALG13 0.104 | ATXN3 -0.0706 | EIF3F 0.137 | EIF3H 0.092 | FAM105A 0.248 | OTUB1 -0.0918 | OTUD4 -0.365 | OTUD5 -0.146
